About 7,900 targets were measured; listed, in parts, are those with a hit and a random draw of the rest. About 0.6% of all pairs of compound and target were hits. Values without a mark were called inactive.
How the values were obtained:
Test in all cases: log2 fold change, soluble protein after heating vs DMSO (PISA); higher = thermal stabilisation; K562 cells, 10 uM, 30 min; active = over 0.2 and 3.5 SD of the protein, either way, in both replicates (recomputed)
[1] = compound: C1COCCN1CCN2C3=CC=CC=C3N=C2NC(=O)C4=CC(=CC=C4)[N+](=O)[O-] [IRAK-1-4 Inhibitor I]
Procedure, shortened: (§1)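 Values are thermal stability changes relative to control samples and are taken from duplicates. They are stated as log2 fold changes. Before quantification by TMTpro 16plex LC-MS/MS with equalised channel sums, K562 cells at 2×10^6 cells/mL were treated with 10 μM compound for 30 min, heated in aliquots for 3 min across 48°C-58°C, pooled, extracted in PBS with 0.5% NP-40 at 4°C, and centrifuged at 21,000xg for 90 min to give the soluble supernatant.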

[2] = compound: C=CC(=O)N1CCC[C@@H](n2nc(-c3ccc(Oc4ccccc4)cc3)c3c(N)ncnc32)C1 [ibrutinib]
Procedure, shortened: as §1

[3] = compound: CC(=O)c1cnc2ccc(-c3cc(Cl)c(O)c(Cl)c3)nc2c1N[C@H]1CC[C@H](CN(C)C)CC1
Procedure, shortened: as §1

[4] = compound: CC(C)(C)Cn1c(N)nc2ccc(-c3[nH]c(C(C)(C)C)nc3-c3ccc(F)cc3)nc21 [ralimetinib]
Procedure, shortened: as §1

[5] = compound: CC(C)(O)CC(=O)NCCn1ccc2ncnc(Nc3ccc(Oc4cccc(C(F)(F)F)c4)c(Cl)c3)c21
Procedure, shortened: as §1

[6] = compound: CC(C)C1=C2N=C(C=C(N2N=C1)NCC3=CC=CC=C3)NCCCCCCN
Procedure, shortened: as §1

[7] = compound: CC(C)C[C@@H](C=O)NC(=O)[C@H](CC(C)C)NC(=O)[C@H](CC(C)C)NC(=O)OCc1ccccc1
Procedure, shortened: as §1

[8] = compound: CC(C)N(C[C@H]1O[C@@H](n2cnc3c(N)ncnc32)[C@H](O)[C@@H]1O)[C@H]1C[C@@H](CCc2nc3cc(C(C)(C)C)ccc3[nH]2)C1 [pinometostat]
Procedure, shortened: as §1

[9] = compound: CC1=C(C(CC(=O)N1)C2=CC=C(C=C2)C(F)(F)F)C(=O)NC3=C(C=C4C(=C3)C=NN4)F
Procedure, shortened: as §1

[10] = compound: CC1=C(C2=C(C=C1)C(=O)C3=CC=CC=C3N2CCCN)C
Procedure, shortened: as §1

Sequence of UniProt P48507 (P48507 whole entry, looked up): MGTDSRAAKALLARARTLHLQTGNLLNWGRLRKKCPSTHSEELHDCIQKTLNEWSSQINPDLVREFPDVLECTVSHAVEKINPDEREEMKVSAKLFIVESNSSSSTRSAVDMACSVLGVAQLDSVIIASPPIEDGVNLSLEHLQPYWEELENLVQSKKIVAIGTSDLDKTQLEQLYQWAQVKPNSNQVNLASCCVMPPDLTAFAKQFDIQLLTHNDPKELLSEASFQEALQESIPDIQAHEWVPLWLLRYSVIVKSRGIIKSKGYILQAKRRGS
Sequence of UniProt P08236 (P08236 whole entry, looked up): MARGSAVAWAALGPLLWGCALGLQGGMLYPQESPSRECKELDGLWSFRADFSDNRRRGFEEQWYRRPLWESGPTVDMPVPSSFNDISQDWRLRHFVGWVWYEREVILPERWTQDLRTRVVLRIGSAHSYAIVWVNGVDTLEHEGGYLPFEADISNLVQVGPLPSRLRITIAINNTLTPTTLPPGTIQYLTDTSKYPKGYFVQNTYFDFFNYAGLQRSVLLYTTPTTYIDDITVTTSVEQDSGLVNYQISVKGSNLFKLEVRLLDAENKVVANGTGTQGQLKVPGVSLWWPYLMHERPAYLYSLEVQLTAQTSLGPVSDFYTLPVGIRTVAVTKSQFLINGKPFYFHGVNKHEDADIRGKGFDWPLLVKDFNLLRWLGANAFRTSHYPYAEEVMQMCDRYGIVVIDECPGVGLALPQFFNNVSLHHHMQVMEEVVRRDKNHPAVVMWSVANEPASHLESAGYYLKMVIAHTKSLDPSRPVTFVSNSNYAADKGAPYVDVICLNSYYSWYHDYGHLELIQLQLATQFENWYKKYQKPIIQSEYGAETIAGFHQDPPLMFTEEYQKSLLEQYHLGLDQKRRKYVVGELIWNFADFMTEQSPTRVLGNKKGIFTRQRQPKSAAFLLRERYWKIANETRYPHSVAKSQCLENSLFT
Sequence of UniProt Q9UKD1 (Q9UKD1 whole entry, looked up): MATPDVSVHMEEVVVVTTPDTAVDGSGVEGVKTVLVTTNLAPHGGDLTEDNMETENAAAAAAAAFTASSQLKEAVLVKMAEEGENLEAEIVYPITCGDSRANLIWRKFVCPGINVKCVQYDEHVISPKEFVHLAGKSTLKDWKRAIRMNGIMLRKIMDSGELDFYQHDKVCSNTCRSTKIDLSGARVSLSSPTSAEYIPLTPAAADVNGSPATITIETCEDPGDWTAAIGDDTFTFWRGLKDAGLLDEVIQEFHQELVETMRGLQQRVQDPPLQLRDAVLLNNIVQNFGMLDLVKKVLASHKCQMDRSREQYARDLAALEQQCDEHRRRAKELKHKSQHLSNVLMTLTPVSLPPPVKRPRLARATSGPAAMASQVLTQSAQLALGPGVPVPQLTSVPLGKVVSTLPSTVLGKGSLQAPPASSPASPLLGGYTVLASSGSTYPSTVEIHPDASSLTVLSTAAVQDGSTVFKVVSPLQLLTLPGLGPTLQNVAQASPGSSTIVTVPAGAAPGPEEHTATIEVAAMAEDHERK
Sequence of UniProt P31150 (P31150 whole entry, looked up): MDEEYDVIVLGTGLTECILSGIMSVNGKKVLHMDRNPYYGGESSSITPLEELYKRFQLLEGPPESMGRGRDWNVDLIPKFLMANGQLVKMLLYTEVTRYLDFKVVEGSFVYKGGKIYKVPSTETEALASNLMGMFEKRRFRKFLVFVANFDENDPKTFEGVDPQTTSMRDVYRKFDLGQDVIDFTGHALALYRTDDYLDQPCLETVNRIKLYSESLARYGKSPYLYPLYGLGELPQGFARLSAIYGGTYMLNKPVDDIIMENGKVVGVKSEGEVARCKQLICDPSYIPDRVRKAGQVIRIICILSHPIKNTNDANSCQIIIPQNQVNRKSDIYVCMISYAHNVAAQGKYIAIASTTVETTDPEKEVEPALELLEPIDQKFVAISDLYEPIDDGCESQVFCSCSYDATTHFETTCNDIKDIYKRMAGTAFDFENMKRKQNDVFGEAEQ
Sequence of UniProt Q10471 (Q10471 whole entry, looked up): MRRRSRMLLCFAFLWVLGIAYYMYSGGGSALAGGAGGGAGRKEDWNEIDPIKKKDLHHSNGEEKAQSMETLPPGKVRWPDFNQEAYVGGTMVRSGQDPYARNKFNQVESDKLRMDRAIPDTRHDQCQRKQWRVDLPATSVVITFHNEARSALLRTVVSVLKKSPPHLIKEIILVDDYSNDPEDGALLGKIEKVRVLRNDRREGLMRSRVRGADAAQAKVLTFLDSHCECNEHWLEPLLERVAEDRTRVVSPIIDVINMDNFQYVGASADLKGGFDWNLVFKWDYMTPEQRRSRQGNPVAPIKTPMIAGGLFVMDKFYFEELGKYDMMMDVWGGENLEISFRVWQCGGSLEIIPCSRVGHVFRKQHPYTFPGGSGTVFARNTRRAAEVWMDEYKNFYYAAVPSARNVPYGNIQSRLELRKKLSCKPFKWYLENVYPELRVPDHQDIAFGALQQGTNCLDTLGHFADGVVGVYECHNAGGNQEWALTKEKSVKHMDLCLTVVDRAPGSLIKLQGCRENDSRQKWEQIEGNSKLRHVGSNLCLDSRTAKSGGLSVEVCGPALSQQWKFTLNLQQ
Sequence of UniProt P13807 (P13807 whole entry, looked up): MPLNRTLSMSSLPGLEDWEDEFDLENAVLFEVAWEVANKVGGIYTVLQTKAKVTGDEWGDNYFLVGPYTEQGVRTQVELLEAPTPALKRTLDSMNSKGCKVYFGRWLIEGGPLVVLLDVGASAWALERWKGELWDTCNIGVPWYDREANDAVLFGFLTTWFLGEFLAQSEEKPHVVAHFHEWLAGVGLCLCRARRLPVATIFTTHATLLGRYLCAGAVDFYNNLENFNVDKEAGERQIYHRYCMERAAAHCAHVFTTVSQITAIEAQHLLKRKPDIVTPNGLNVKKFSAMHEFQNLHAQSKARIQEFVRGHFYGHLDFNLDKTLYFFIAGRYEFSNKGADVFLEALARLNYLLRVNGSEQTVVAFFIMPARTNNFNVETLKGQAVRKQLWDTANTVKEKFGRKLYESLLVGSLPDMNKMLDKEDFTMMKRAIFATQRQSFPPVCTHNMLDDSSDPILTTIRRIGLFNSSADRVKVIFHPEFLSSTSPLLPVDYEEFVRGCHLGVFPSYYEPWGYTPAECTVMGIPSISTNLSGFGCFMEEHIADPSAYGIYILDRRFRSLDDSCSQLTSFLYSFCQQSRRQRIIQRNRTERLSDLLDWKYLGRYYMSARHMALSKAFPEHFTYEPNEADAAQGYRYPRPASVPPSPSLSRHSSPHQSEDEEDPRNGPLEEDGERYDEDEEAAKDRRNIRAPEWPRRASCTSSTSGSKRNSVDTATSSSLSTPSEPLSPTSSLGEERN

Row | Target | log2 fold change [1] | log2 fold change [2] | log2 fold change [3] | log2 fold change [4] | log2 fold change [5] | log2 fold change [6] | log2 fold change [7] | log2 fold change [8] | log2 fold change [9] | log2 fold change [10]
1 | GDI1 (UniProt P31150) | 0.034 | 0.018 | -0.027 | -0.057 | 0.009 | 0.04 | -0.012 | -0.008 | -0.022 | 0.011
2 | GYS1 (UniProt P13807) | -0.151 | 0.009 | -0.976 (active) | 0.095 | 0.158 | -0.253 | 0.141 | 0.412 | 0.042 | 0.046
3 | GCLM (UniProt P48507) | -0.065 | -0.038 | 0.106 | 0.002 | -0.104 | -0.034 | 0.02 | 0.049 | -0.078 | -0.023
4 | GUSB (UniProt P08236) | 0.037 | -0.016 | -0.075 | -0.013 | 0.011 | 0.025 | -0.005 | -0.032 | 0.174 | -0.077
5 | GMEB2 (UniProt Q9UKD1) | -0.021 | 0.061 | -0.022 | 0.018 | -0.158 | 0.006 | -0.128 | 0.145 | 0.004 | -0.367 (active)
6 | GALNT2 (UniProt Q10471) | 0.009 | -0.019 | -0.006 | 0.014 | 0.027 | -0.021 | -0.02 | -0.02 | -0.028 | 0.007
